“And” between values parts separate entries of the source, which are not always exact repeats. Identical values can stand only once. Inconclusive results are not listed. Some compounds were tested as several samples or in several runs, with calls that do not always agree. The source made the active and inactive calls. The call rests on the fitted dose curve.
Legend:
[1] = biological target: Acetylcholinesterase (Homo sapiens) (UniProt P22303); experiment: Acetylcholinesterase (AChE) small molecule antagonists: colormetric cell-based qHTS assay (AID 1347395); further: nearly all actives have a fitted effect of over 30% in size
How it was run: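 Endogenous AChE of human neuroblastoma SH-SY5Y cells was measured with an Ellman-type DTNB/acetylthiocholine mix. Compound pretreatment lasted 30 min at 37 C; substrate reaction ran 90 min at 37 C.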

[2] = biological target: Acetylcholinesterase (Homo sapiens) (UniProt P22303); experiment: Acetylcholinesterase (AChE) small molecule antagonists: enzyme-based qHTS assay (AID 1347397); settings: Potency: AChE enzyme activity inhibition; outcome: AChE enzyme activity inhibition; further: nearly all actives have a fitted effect of over 55% in size
How it was run: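 Tox21 library chemicals are tested in qHTS format against recombinant human AChE. The enzyme, dispensed at 50 mU/mL, sits with compound for 30 min at room temperature. A DTNB–acetylthiocholine cocktail follows, and colour is read after 10 min.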

[3] = biological target: Acetylcholinesterase (Homo sapiens) (UniProt P22303); experiment: Acetylcholinesterase (AChE) small molecule antagonists: fluorescence cell-based qHTS assay (AID 1347398); settings: Potency: AChE activity; outcome: AChE activity; further: nearly all actives have a fitted effect of over 50% in size
How it was run: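 Cellular AChE inhibition: SH-SY5Y cells treated with test chemical for 30 min at 37 C, then acetylthiocholine hydrolysis followed over 40 min at room temperature via thiocholine-reactive Thiolite Green fluorescence (490/520 nm).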

[4] = biological target: Acetylcholinesterase (Homo sapiens) (UniProt P22303); experiment: Acetylcholinesterase (AChE) small molecule antagonists: enzyme-based qHTS assay with human liver microsomes (AID 1347399); settings: Potency: qHTS inhibition; outcome: qHTS inhibition; further: nearly all actives have a fitted effect of over 60% in size
How it was run: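 Recombinant human AChE (50 mU/mL in the enzyme mix) and human liver microsomes (0.25 mg/mL final) were preincubated with compound and NADPH (0.25 mg/mL final) for 30 min at 37 C. Acetylthiocholine/DTNB was then added; thiocholine was read colorimetrically after 10 min at room temperature.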

Measured: Potency
Potency means the concentration at half of the fitted maximal effect.

Sequence of Acetylcholinesterase (Homo sapiens) (P22303 whole entry, looked up): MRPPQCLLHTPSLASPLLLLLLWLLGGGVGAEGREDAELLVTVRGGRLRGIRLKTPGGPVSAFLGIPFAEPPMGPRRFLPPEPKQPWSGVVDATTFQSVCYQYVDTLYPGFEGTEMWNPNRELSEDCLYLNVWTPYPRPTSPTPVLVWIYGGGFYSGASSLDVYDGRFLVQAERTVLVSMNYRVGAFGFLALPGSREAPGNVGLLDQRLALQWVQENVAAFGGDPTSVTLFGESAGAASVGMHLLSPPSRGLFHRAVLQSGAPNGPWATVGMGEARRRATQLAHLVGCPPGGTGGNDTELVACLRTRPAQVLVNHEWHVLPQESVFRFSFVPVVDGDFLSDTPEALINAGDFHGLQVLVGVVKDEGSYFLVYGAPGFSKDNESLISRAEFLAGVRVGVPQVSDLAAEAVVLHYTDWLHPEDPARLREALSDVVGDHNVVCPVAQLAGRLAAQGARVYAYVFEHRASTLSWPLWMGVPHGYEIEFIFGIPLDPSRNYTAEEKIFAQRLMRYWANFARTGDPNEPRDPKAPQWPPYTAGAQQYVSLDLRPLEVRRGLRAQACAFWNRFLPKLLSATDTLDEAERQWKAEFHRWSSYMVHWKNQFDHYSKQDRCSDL

CCCCCCCCSCC
inactive: all assays above

O=[N+]([O-])c1ccc(NCCO)c(OCCO)c1
inactive: all assays above

O=C(O)CCCCC1CCSS1 (stereo not drawn)
inactive: all assays above

CCCCCCCCOCCC#N
inactive: all assays above

CCOC(=O)c1ccc(I)cc1
inactive: [1] | [2] | [3]

CCOCCOCCOCC
inactive: all assays above

Cc1ccc(C(C)(C)C)c(O)c1
inactive: all assays above

Cc1cc(OCCOCC[N+](C)(C)Cc2ccccc2)ccc1C(C)(C)CC(C)(C)C
active: [1] 39.7 µM and 17.4 µM | [2] 56.1 µM and 30.9 µM | [3] 14.1 µM and 8.71 µM
inactive: [4]

O=C(c1ccccc1)c1ccc(Cl)cc1
inactive: [1] | [2] | [3]

Clc1cccc(-c2cc(Cl)cc(Cl)c2)c1
inactive: all assays above

Cc1ccc(Cl)c(Nc2ccccc2C(=O)O)c1Cl
inactive: all assays above

O=C1CCCCCN1
inactive: all assays above

Cc1c(NC(=O)c2cccnc2)c(=O)n(-c2ccccc2)n1C
inactive: all assays above

CNC(=S)NN
inactive: all assays above

O=S(=O)(O)c1cccc(S(=O)(=O)O)c1
inactive: all assays above

NCCO
inactive: all assays above

CN(C)C(=S)SC(=S)N(C)C
inactive: [2] | [4]
56.4 µM (active) and inactive: [1]
35.6 µM (active) and inactive: [3]

Cn1nnc2c(C(N)=O)ncn2c1=O
inactive: all assays above

Cc1ccc(C(C)C)cc2c(C)ccc1-2
inactive: all assays above

CCN=c1cc2oc3cc(NCC)c(C)cc3c(-c3ccccc3C(=O)OCC)c-2cc1C
inactive: [3]
active: [1] 6.31 µM and 8.94 µM | [2] 17.8 µM | [4] 79.4 µM and 63.3 µM

O=C(c1ccc(O)cc1)c1ccc(O)cc1O
inactive: all assays above

O=C1CCC(N2C(=O)c3ccccc3C2=O)C(=O)N1 (stereo not drawn)
inactive: all assays above

CCCCCCCCO
inactive: all assays above

O=C(O)CCNC(=O)c1ccccc1
inactive: all assays above

COC(=O)c1ccc(C)cc1
inactive: all assays above

O=C1[C@H](CC[C@H](O)c2ccc(F)cc2)[C@@H](c2ccc(O)cc2)N1c1ccc(F)cc1
inactive: all assays above

O=S(=O)(Oc1ccc(Cl)cc1)c1ccccc1
inactive: all assays above

CCCC(=O)OCC(COC(=O)CCC)OC(=O)CCC
inactive: all assays above

OCC1CCCO1 (stereo not drawn)
inactive: all assays above

NNC(=O)c1cccc(C(=O)NN)c1
inactive: all assays above

Cc1ccc(C(C)(C)O)cc1
inactive: all assays above

Oc1c(Cl)cc(Cl)c2cccnc12
inactive: all assays above

O=C1CCC/C=C\CCCCCCCCCC1
inactive: all assays above

O=C(O)c1cc(O)c(O)c(O)c1
inactive: all assays above

CC(=O)[C@@]1(O)CC[C@H]2[C@@H]3C[C@H](C)C4=CC(=O)C=C[C@]4(C)[C@@]3(F)[C@@H](O)C[C@@]21C
inactive: all assays above

O=C1c2c(O)ccc(Nc3ccc(CCO)cc3)c2C(=O)c2c([N+](=O)[O-])ccc(O)c21
inactive: [4]
active: [1] 8.94 µM | [2] 20 µM | [3] 11.2 µM

CCC(=O)OC(C)(C)C1CC=C(C)CC1 (stereo not drawn)
inactive: all assays above

O[C@@H](c1cc(C(F)(F)F)nc2c(C(F)(F)F)cccc12)[C@H]1CCCCN1
inactive: all assays above

CC1=Nc2ccccc2C1(C)C
inactive: all assays above

CCCCC1(COC(=O)CCC(=O)O)C(=O)N(c2ccccc2)N(c2ccccc2)C1=O
inactive: all assays above

Nc1c(S(=O)(=O)O)cc(Br)c2c1C(=O)c1ccccc1C2=O
inactive: all assays above

CCN(CC)c1ccc2c(C)cc(=O)oc2c1
inactive: all assays above

CC(=O)OC[C@H]1O[C@@H](OC(C)=O)[C@H](OC(C)=O)[C@@H]1OC(C)=O
inactive: all assays above

CCCCCCCCCCCCCCNCCO
inactive: all assays above

O=C(O)C(=O)O
inactive: all assays above

CC(C)(c1ccc(O)cc1)c1ccc(O)cc1
inactive: all assays above

Cc1ccc(NC=O)c(C)c1
inactive: all assays above

COC(=O)CCC(=O)OC
inactive: all assays above

CCCC(=O)OCOC(=O)C1=C(C)NC(C)=C(C(=O)OC)C1c1cccc(Cl)c1Cl (stereo not drawn)
inactive: all assays above

CC1OC1C1CCC2(C)OC2C1 (stereo not drawn)
inactive: all assays above

CC(=O)C(C)O (stereo not drawn)
inactive: all assays above

CNc1ccc([N+](=O)[O-])cc1
inactive: all assays above

NNS(=O)(=O)c1ccc(Oc2ccc(S(=O)(=O)NN)cc2)cc1
inactive: all assays above

CCOC(=O)NCCOc1ccc(Oc2ccccc2)cc1
inactive: all assays above

CCCCC(CC)COP(=O)(O)OCC(CC)CCCC (stereo not drawn)
inactive: all assays above

From PubChem BioAssay (Tox21)
